Most compounds without a hit are left out; they make up all but 20% or so of the library.
Pf growth 48h – Primary qHTS for delayed death inhibitors of the malarial parasite plastid, 48 hour incubation | P. falciparum luciferase growth in erythrocytes, 48 h | Potency, µM (titrated, usually from 28.7 µM), actives largely listed as inhibitors | 310,000 compounds, 5.9% hits | AID 504832, 2011
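Luciferase-expressing P. falciparum in infected erythrocytes (2% hematocrit, 0.1% parasitemia final) in RPMI 1640/0.5% Albumax were exposed to compound for 48 hours at 37 C, 5% CO2; growth read as luminescence.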
Shiga inhibitor – A qHTS for Small Molecule Inhibitors of Shiga Toxin; AID 2315, 2010; 290,000 compounds, 9.2% hits; inhibition, % at 38.7 µM; Vero cells, Shiga toxin protein synthesis inhibition reporter; in the data active means inhibition mostly above about 28%, no sharp cut-off; inactive means mostly below about 43%
Pf growth 96h – Primary qHTS for delayed death inhibitors of the malarial parasite plastid, 96 hour incubation; P. falciparum luciferase reporter growth, 96 h; 320,000 compounds, 6.9% hits; AID 504834, 2011; Potency, µM (series often up to 28.7 µM), most hits filed as inhibitors
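P. falciparum expressing integrated firefly luciferase grown in erythrocytes (2% hematocrit, 0.05% parasitemia final) with compounds for 96 hours at 37 C, 5% CO2. Growth inhibition read as loss of luminescence after adding luciferase detection reagent.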
HCMV antiviral – qHTS Assay for inhibitors of the human cytomegalovirus (HCMV). 410,000 compounds, 4.5% hits. activity change, negative = inhibition, % at 57.5 µM. AID 1259415, 2018. HFF cells, HCMV-luciferase reporter, 72 h; hits give low values; in the data active means activity change below about -60%; inconclusive means no clear call, values can overlap the other calls; inactive means above about -39%
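Two-dose cell screen: HFF monolayers treated with compounds and infected with luciferase-expressing HCMV at 1 PFU/cell, 72 h at 37C, then lysed for luciferase measurement.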
Cycloheximide cs – Cycloheximide Counterscreen for Small Molecule Inhibitors of Shiga Toxin | max response, % | 300,000 compounds, 12% hits | cell reporter, cycloheximide protein synthesis inhibition counterscreen; in the data active means max response mostly above about 13%, no sharp cut-off; inactive means mostly below about 14%; further: read at 38.3 µM for the half of the compounds with a filed dose
Of the large screens only hits and unclear results are named; the others gave an inactive call; ! = not confirmed by another sample. Unless noted, the call rests on the fitted dose curve; in most records, active means well fitted inhibition curve with a large enough effect; inconclusive means small, poorly fitted or top-dose-only effect, or another doubt; inactive means no such curve, though single readings can be large or run the other way.

COc1ccc(C(=O)CC2(O)C(=O)N(Cc3ccccc3)c3ccc(Br)cc32)cc1 (stereo not given)	none (no result: Pf growth 48h, Shiga inhibitor, Pf growth 96h, Cycloheximide cs)
COc1ccc(C2CC(=O)N(C)c3ccccc3S2)cc1 (stereo not given)	Shiga inhibitor 124, Cycloheximide cs 38
O=C(CCN1C(=O)/C(=C/c2ccc(F)cc2)SC1=S)Nc1cc([N+](=O)[O-])ccc1O	Pf growth 96h inconclusive
Cc1ccc(CSc2nnc(-c3ccc(NS(=O)(=O)c4ccccc4)cc3)o2)cc1	Pf growth 96h inconclusive
CCOC(=O)[C@H]1[C@H]2COc3ccc(Cl)cc3[C@@H]2N2C(=O)c3ccc(C)cc3NC(=O)[C@@]12C	Pf growth 48h inconclusive, Pf growth 96h inconclusive (no result: Shiga inhibitor, Cycloheximide cs)
COCC(=O)N(C)C[C@H]1N[C@@](C)(C(=O)OC)[C@H]2C(=O)N(Cc3ccccc3)C(=O)[C@@H]12	none (no result: Pf growth 48h, Shiga inhibitor, Pf growth 96h, Cycloheximide cs)
CCCCNC(=S)NCc1ccc2[nH]c3c(c2c1)CCCC3	none
CN(C)CC(=O)Nc1ccc2cn[nH]c2c1	none
CN(C)CCCN(C(=O)c1cc(-c2cccs2)nc2ccccc12)c1nc2c(F)cccc2s1	Pf growth 48h inconclusive, Pf growth 96h inconclusive
COc1ccc(S(=O)(=O)N2CCN(C(=O)c3cc(-c4ccc(Br)cc4)n[nH]3)CC2)cc1OC	Pf growth 48h 9.3µM, Pf growth 96h inconclusive, HCMV antiviral -72!
COC(=O)c1c(NC(=O)c2nc(SC)ncc2Cl)sc2c1CCCC2	none (no result: Pf growth 48h, Shiga inhibitor, Pf growth 96h, Cycloheximide cs)
Cc1cc(C)cc(Nc2cc(C(=O)NCCCN(C)C3CCCCC3)c3ccccc3n2)c1	HCMV antiviral -99 (no result: Pf growth 48h, Shiga inhibitor, Pf growth 96h, Cycloheximide cs)
Cc1ccc(-c2c[n+](CC(=O)N3c4ccccc4Sc4ccccc43)c3n2CCC3)cc1	Pf growth 48h 3.7µM, Pf growth 96h inconclusive, HCMV antiviral -87
Cc1nn(-c2ccccc2)c(Cl)c1C(=O)Nc1ccc(N2CCOCC2)cc1	none
Cc1ccccc1-n1ncc2c1CC(C)(C)CC2NC(=O)c1snnc1C (stereo not given)	Pf growth 48h inconclusive, Pf growth 96h 5.86µM
Cc1ccccc1NC(=S)NNC(=O)c1ccncc1	none
CN1CCN(c2cc(CNC[C@H]3O[C@@H](n4cnc5c(=O)[nH]c(N)nc54)[C@H](O)[C@@H]3O)ccc2F)CC1	none (no result: Pf growth 48h, Shiga inhibitor, Pf growth 96h, Cycloheximide cs)
CCCCn1c(SCC(=O)Nc2ccc(C)c(S(=O)(=O)N3CCOCC3)c2)nnc1C(CC)N(C)C (stereo not given)	Pf growth 48h inconclusive (no result: Shiga inhibitor, Cycloheximide cs)
CCN1CCCSC1=S	none (no result: Pf growth 48h, Shiga inhibitor, Pf growth 96h, Cycloheximide cs)
Cc1cc(SCC(=O)c2ccccc2)n2ncc(-c3ccccc3)c2n1	Shiga inhibitor 67, Cycloheximide cs 61
CN(C)c1ccc(-c2cc[nH]c(=O)c2N)cc1	none (no result: Pf growth 48h, Pf growth 96h, HCMV antiviral)
CCN(C(=O)C(=O)Nc1ccc2nc3n(c(=O)c2c1)CCCCC3)c1ccc(F)cc1	none (no result: Pf growth 48h, Shiga inhibitor, Pf growth 96h, Cycloheximide cs)
N#C/C(=C(/O)COC(=O)CSc1ccc(Cl)cc1)c1nc2ccccc2[nH]1	HCMV antiviral -81
CCOC(=O)c1sc2ncn(CC(=O)Nc3cc(Cl)ccc3C)c(=O)c2c1C	none (no result: Pf growth 48h, Shiga inhibitor, Pf growth 96h, Cycloheximide cs)
CCOC(=O)N1CCN(C(=O)c2ccccc2NC(=O)c2ccc(Br)cc2)CC1	none
Cc1ccc(-c2cc(-c3ccc4c(c3)NC(=O)CO4)nc3c2COc2ccc(C)cc2-3)cc1	none (no result: Pf growth 48h, Shiga inhibitor, Pf growth 96h, Cycloheximide cs)
O=[N+]([O-])c1cccc2ccc(/C=C/c3ccc(F)cc3)nc12	Pf growth 48h inconclusive, Shiga inhibitor 95, Cycloheximide cs 131
CC(=O)c1ccc(NC(=O)C(C)NCc2ccccc2Cl)cc1 (stereo not given)	Pf growth 96h inconclusive, Cycloheximide cs 24
O=C(O)c1ccc(NC(=O)c2cccc(NC(=O)c3cccs3)c2)cc1	none (no result: HCMV antiviral)
COc1ccc2c(c1)c1c(c(=O)n(-c3ccccc3C)c(=O)n1Cc1cccc(C(F)(F)F)c1)n2C	none (no result: Pf growth 48h, Shiga inhibitor, Pf growth 96h, Cycloheximide cs)
C#CCn1c(S(=O)(=O)Cc2ccc(F)cc2)nc(-c2ccccc2)c1-c1ccccc1	Pf growth 48h inconclusive, Pf growth 96h 8.3µM, HCMV antiviral -97
COc1ccc(/C=C/C(=O)Nc2cccc(C(C)=O)c2)cc1	Shiga inhibitor 67.8, Pf growth 96h inconclusive, Cycloheximide cs 60.1
Cc1ccc(NC(=O)CN2CCCC2c2cccs2)cc1S(=O)(=O)N1CCCCC1 (stereo not given)	Pf growth 48h 9.3µM, Pf growth 96h inconclusive, HCMV antiviral -63 (no result: Shiga inhibitor, Cycloheximide cs)
CCOc1cc(-c2nc3ccccn3c2NCC2CCCO2)ccc1O (stereo not given)	Pf growth 96h 11.7µM
CCN(CC)CCNC(=O)c1ccc(NC(=O)Nc2cccc3ccccc23)cc1	Pf growth 48h 13.1µM, Pf growth 96h 9.28µM, HCMV antiviral inconclusive
O=C(Nc1ccc(Cl)cc1Cl)c1ccc(-c2ccccc2)cc1	none
N/C(CS(=O)(=O)c1ccc(F)cc1)=N\O	Pf growth 48h inconclusive
C[C@H]1CN([C@@H](C)CO)C(=O)CCCn2nncc2CO[C@@H]1CN(C)C(=O)c1ccccc1	none (no result: Pf growth 48h, Shiga inhibitor, Pf growth 96h, Cycloheximide cs)
Cc1ccc(Sc2ccc(NC(=O)CCl)cc2)c(C)c1	Pf growth 48h 8.3µM, Pf growth 96h inconclusive
N/C(=N/O)C(c1ccccc1)c1ccccc1	Pf growth 48h inconclusive, Pf growth 96h inconclusive
COc1ccc(C)cc1Nc1n[n+](-c2ccccc2)c(-c2cc(OC)c(OC)cc2Br)s1	Pf growth 48h inconclusive, Pf growth 96h 9.3µM
COc1ccc(C(c2nnnn2C2CCCC2)N2CCc3ccccc3C2)cc1OC (stereo not given)	Pf growth 48h 3.7µM, HCMV antiviral inconclusive
COc1ccc(OCCNC(=O)c2ccccc2OCC(=O)Nc2ccc(NC(C)=O)cc2)cc1	Cycloheximide cs 24
Cc1ccc(C(=O)Nc2nnc(-c3ccc(C(C)(C)C)cc3)s2)cc1	Shiga inhibitor 36
CC(NS(=O)(=O)c1ccccc1)C(c1cccs1)N1CCN(c2ccccc2)CC1 (stereo not given)	Pf growth 48h inconclusive, Pf growth 96h 8.3µM
CCOc1ccc2[nH]cc(C(=O)NCCc3ccccc3)c(=O)c2c1	Pf growth 96h inconclusive (no result: Shiga inhibitor)
O=C(N/N=C/c1ccc([N+](=O)[O-])o1)C(O)c1ccccc1 (stereo not given)	Pf growth 48h inconclusive, Pf growth 96h inconclusive, HCMV antiviral -60.4
O=C1CCC(=O)N1CCc1c[nH]c2ccccc12	Pf growth 48h inconclusive
COC(=O)c1c(C)oc2ccc(N(C(=O)c3ccncc3)S(=O)(=O)c3cc(C)ccc3C)cc12	HCMV antiviral -65 (no result: Pf growth 48h, Shiga inhibitor, Pf growth 96h, Cycloheximide cs)
O=C(Nc1ccc(C(F)(F)F)cc1)N1CCN(c2ccnc3cc(Cl)ccc23)CC1	Pf growth 48h 1.5µM, Pf growth 96h inconclusive, HCMV antiviral -72
O=C(CN1C(=O)NC2(CCOc3ccccc32)C1=O)c1ccc[nH]1 (stereo not given)	none (no result: Shiga inhibitor, Cycloheximide cs)
Cc1nn(Cc2ccc(C(=O)N3CCCC3)o2)c(C)c1[N+](=O)[O-]	none
Cc1cc(C(=O)Nc2cnn(Cc3ccc(Cl)cc3Cl)c2)no1	Pf growth 48h 4.1µM, Shiga inhibitor 35, Cycloheximide cs 15
Cc1ccc(Nc2nc(CSc3nnc(-c4cccnc4)n3-c3ccccc3C)cs2)cc1	Pf growth 96h inconclusive, Cycloheximide cs 24
COC(=O)C1C(=O)C(C(=O)c2ccccc2)C(=O)CC1(C)C (stereo not given)	Pf growth 48h inconclusive

Compound activity (PubChem)
